We go through 36 sequences from PubChem BioAssay AID1159506 (National Center for Advancing Translational Sciences (NCATS), 2015).

In all, about 59,000 sequences were measured (the read-out: median about -0.00055, lowest 2% from about -2 on). This is one part of a sample in which the lowest values are shown more often than they occur.

This experiment can be described thus: Identification of proteins required for the processing of the EWS-FLI1 nascent transcript.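 Further: robust z of luciferase light less the median z of siRNAs with the same seed.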 The note with it: TC32 Ewing sarcoma NR0B1-luc vs CMV-luc (EWS-FLI1 target promoter against control promoter), 48 h; screened at 20 nM (by protocol). The method in brief: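 Parallel TC32-NR0B1-luc and TC32-CMV-luc reverse transfections with 20 nM siRNA in RPMI-1640/10% FBS, luciferase measured 48 h later. Seed-adjusted z-scores from normalized, z-score-MAD transformed data; AllStars negative and siGL4 controls on each plate.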
The sequence UACAGCUCCGAAAAACUCC against SIPA1 displayed a seed-corrected z-score of -1.18.
In the case of AAAGAUAUCAGGCACCCAG against GABRR3, the seed-corrected z-score was 0.633.
As for AAACUUGCGAUCUCAUAUG against FBXW12, the figure is -0.183; as for UUCUUCUAAAACAUCCUCG against GLE1, -0.174; as for UACAUAGCAAACAUGACCG against ATL2, -0.859.
The sequence UUUUCUCCCUUUAUAAGGC against OXCT1 displayed a seed-corrected z-score of 1.02.
With UGAUCUCAGUCCUCGCUGC against LINC01118, the seed-corrected z-score is -0.476.
The sequence UGUCGUAUCUCUCUUCAUC against TNNI3 gave a seed-corrected z-score of -0.115.
Regarding UACAGGUAAACAGGUCGUG against SKINT1L, the seed-corrected z-score is -3.34.
Sequence UAAAGGUCAAGCAGUCAGU against PVRL4 had a seed-corrected z-score of 0.651.
In the case of UGUGUUUAACCAGAGAUCC against RXRG, the seed-corrected z-score turned out to be 0.625.
Take AUUCUGUUCAAACAUCUGG against EXOC3: the seed-corrected z-score is -2.38.
With UCUGGAUUAUGGGUAGGCC against CHTOP, the seed-corrected z-score turned out to be -1.42.
Take UUAGCAAGCAUCCUUUCGC against LTN1: the seed-corrected z-score is -0.45.
As for AUCGGCAAAGUAAUUCUGG against NECAB3, the figure is 0.533; as for UUUGGUAGAAAAUUGCAGA against FJX1, -0.707; as for UCUGGUUCUUGUGCUCUUC against INO80B, -2.05.
Next, UGCAUGAUGAGUGAGGUGC against CYP26B1: -0.927; AAUGAGAUUAUGUUGGUCA against SNX29: -1.19; CUAUAGAUGAAGUAGGUGC against EDA: 1.41.
As to UCUCGAAACACCCUACUCC against MKNK1, the seed-corrected z-score came to 0.234.
For UAAGGGACAUCUAAGGAAC against MAML1, the seed-corrected z-score was found to be -1.38.
UUGGGUUGGAAGUCCACUG against SF3A1: the seed-corrected z-score is -2.15.
UACUCGAAGAUUUCCGUCC against SEC16B gave a seed-corrected z-score of -0.242.
The sequence UUGGGAUUCAGGUUCCGCU against TCF3 came in with a seed-corrected z-score of -0.377.
Sequence UUUGUGUCCACCGUUAUAA against EVPLL gave a seed-corrected z-score of 0.153.
On to UAAUGUACACCACAUUGGG against FAM198B, for which the seed-corrected z-score was -2.46.
Sequence AUACUUGCGAUAAAGGUGC against CSGALNACT1 yielded a seed-corrected z-score of -1.05.
In the case of AUUGAUAUAAGGAUCAACA against OR5K1, the seed-corrected z-score was 0.45.
Sequence AAUCUUGUUAUGCUCAUGG against ZBTB47 showed a seed-corrected z-score of -0.317.
As for UCGCUGACUCCAGAUAUGC against AP1G2, the seed-corrected z-score was -0.0794.
As for UAUAGUUACAUGACUGCUG against SNU13, the figure is -6.52; as for UUUAGAACUGGUUAUUUUC against DEFB116, 0.117.
Consider AAACCUGCUAUAUCACUCC against ATAD1, for which the seed-corrected z-score was 0.174.
In turn, UGUAGGAACACUCAUCACC against KCNA4 showed a seed-corrected z-score of -2.42.
Next, UUAGGGACGAUGUCCACGG against RSPH6A: -0.977.
